# Legend:
# Histone H2B type 1-B = Histone H2B type 1-B (UniProt P33778); test: cross-link between two proteins; cross-linking mass spectrometry
# DNA topoisomerase 1 = DNA topoisomerase 1 (UniProt P11387); test: as above
# [1] = target: Large ribosomal subunit protein eL36 (UniProt Q9Y3U8); test: as above
# [2] = target: Probable ATP-dependent RNA helicase DDX5 (UniProt P17844); test: as above
# [3] = target: Small ribosomal subunit protein uS17 (UniProt P62280); test: as above
# Histone H4 = Histone H4 (UniProt P62805); test: as above
# [4] = target: Small ribosomal subunit protein eS6 (UniProt P62753); test: as above
# Histone H2B type 1-L [5] = target: Histone H2B type 1-L (UniProt Q99880); test: cross-linking mass spectrometry
# Histone H2B type 1-L [6] = target: Histone H2B type 1-L (UniProt Q99880); test: cross-link between two proteins; cross-linking mass spectrometry
# [7] = target: Large ribosomal subunit protein eL24 (UniProt P83731); test: as above
# [8] = target: Small ribosomal subunit protein uS9 (UniProt P62249); test: as above
# [9] = target: Large ribosomal subunit protein uL18 (UniProt P46777); test: as above
# [10] = target: Large ribosomal subunit protein uL2 (UniProt P62917); test: as above
# [11] = target: Small ribosomal subunit protein uS12 (UniProt P62266); test: as above
# [12] = target: Peptidyl-prolyl cis-trans isomerase A-like 4A (UniProt Q9Y536); test: as above
# Sequence of Peptidyl-prolyl cis-trans isomerase A-like 4A (Q9Y536 whole entry): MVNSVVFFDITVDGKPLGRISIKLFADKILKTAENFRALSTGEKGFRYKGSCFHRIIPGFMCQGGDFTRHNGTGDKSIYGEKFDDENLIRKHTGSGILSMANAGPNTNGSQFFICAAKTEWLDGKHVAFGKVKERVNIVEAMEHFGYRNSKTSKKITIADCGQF
# Sequence of DNA topoisomerase 1 (P11387 whole entry): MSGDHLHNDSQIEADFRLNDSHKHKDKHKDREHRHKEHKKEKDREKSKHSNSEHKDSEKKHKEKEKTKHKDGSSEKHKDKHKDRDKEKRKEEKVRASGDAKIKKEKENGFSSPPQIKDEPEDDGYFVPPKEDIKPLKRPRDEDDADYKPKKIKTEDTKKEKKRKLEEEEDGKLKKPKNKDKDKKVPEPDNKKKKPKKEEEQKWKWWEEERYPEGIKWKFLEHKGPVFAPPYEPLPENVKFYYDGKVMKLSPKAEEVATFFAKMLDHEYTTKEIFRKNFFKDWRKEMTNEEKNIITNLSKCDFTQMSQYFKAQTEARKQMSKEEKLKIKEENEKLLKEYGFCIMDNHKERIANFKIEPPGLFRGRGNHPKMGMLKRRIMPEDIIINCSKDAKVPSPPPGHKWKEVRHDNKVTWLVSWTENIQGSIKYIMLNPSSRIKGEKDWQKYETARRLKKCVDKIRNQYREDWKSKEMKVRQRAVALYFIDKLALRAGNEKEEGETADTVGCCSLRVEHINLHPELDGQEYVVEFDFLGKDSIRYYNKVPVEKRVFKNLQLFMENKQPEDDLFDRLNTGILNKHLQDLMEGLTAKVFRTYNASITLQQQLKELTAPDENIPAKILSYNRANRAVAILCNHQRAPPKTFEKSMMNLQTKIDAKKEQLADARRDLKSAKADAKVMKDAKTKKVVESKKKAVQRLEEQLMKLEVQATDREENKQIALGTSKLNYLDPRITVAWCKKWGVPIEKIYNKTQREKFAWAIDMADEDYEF
# Sequence of Probable ATP-dependent RNA helicase DDX5 (P17844 whole entry): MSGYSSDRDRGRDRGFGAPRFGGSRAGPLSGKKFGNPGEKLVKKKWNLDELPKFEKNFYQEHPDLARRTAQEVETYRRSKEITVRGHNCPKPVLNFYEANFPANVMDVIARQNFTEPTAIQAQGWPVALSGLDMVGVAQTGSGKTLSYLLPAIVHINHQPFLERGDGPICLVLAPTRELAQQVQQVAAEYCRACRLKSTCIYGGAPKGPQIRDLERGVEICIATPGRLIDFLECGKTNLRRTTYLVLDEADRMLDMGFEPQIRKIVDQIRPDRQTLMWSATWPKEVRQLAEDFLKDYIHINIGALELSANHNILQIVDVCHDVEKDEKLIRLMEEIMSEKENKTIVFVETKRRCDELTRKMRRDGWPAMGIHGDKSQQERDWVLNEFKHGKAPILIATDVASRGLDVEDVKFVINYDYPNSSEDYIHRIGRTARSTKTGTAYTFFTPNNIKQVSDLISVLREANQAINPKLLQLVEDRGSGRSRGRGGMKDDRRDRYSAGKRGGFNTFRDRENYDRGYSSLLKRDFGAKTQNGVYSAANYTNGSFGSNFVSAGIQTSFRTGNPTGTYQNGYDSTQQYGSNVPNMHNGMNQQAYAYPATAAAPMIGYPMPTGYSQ
substance,measurement,setting,value
"Large ribosomal subunit protein eL33, P18077",listed as a hit,Histone H2B type 1-B,yes
"Histone H1.4, P10412",listed as a hit,DNA topoisomerase 1,yes
same,listed as a hit,[1],yes
same,listed as a hit,[2],yes
same,listed as a hit,[3],yes
"Small ribosomal subunit protein uS5, P15880",listed as a hit,Histone H4,yes
"Large ribosomal subunit protein uL4, P36578",listed as a hit,[4],yes
"Actin, cytoplasmic 1, P60709",listed as a hit,Histone H2B type 1-L [5],yes
"Large ribosomal subunit protein eL6, Q02878",listed as a hit,Histone H2B type 1-L [6],yes
"Histone H4, P62805",listed as a hit,[7],yes
"Large ribosomal subunit protein eL27, P61353",listed as a hit,[8],yes
"Histone H2B type 1-B, P33778",listed as a hit,[9],yes
same,listed as a hit,[10],yes
same,listed as a hit,[11],yes
"Large ribosomal subunit protein uL18, P46777",listed as a hit,Histone H2B type 1-L [6],yes
"Small ribosomal subunit protein eS1, P61247",listed as a hit,Histone H4,yes
"Small ribosomal subunit protein eS8, P62241",listed as a hit,Histone H2B type 1-L [6],yes
"Large ribosomal subunit protein uL22, P18621",listed as a hit,Histone H2B type 1-B,yes
"Histone H2B type 1-C/E/F/G/I, P62807",listed as a hit,[12],yes
